Drawing on PubChem BioAssay (EPA / NIEHS), this text covers outcome and AC50 for 9 compounds.

The target in experiment [1] is Glucocorticoid receptor (Homo sapiens) (UniProt P04150). Briefly: ATG_GR_TRANS: Attagene TRANS-FACTORIAL HepG2 Assay for human Glucocorticoid Receptor (GR) (AID 2282978; active = hit-call score of the fitted dose curve at least 0.9, where 1 is the maximum;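 note: activators score as hits since higher reporter transcript over DMSO is fitted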). The note with it: HepG2 Attagene TRANS GR reporter, mRNA transcription. The gist of the method:
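Reporter transcript levels, detected by fluorescence after RT-PCR and capillary electrophoresis, served as the endpoint. HepG2 cells bearing transfected GAL4-UAS reporters responsive to NR-GAL4 chimeras were incubated with compound 24 h; DMSO defined baseline.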

For experiment [2], the target named is Oxysterols receptor LXR-alpha (Homo sapiens) (UniProt Q13133). Description: ATG_LXRa_TRANS: Attagene TRANS-FACTORIAL HepG2 Assay for human Liver X Receptor alpha (LXRa) (AID 2282980; active = hit-call score of the fitted dose curve at least 0.9, where 1 is the maximum). The settings on record: HepG2 Attagene TRANS reporter, LXRa transactivation. The gist of the method: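 Read-out: reporter transcript levels by RT-PCR plus capillary electrophoresis, fluorescence intensity. Transiently transfected HepG2, exogenous NR-GAL4 chimera, GAL4-UAS reporters; 24 h compound exposure. Activity = increase over DMSO negative control.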
Sequence of Oxysterols receptor LXR-alpha (Homo sapiens) (Q13133 whole entry, looked up, the tested form may be a part): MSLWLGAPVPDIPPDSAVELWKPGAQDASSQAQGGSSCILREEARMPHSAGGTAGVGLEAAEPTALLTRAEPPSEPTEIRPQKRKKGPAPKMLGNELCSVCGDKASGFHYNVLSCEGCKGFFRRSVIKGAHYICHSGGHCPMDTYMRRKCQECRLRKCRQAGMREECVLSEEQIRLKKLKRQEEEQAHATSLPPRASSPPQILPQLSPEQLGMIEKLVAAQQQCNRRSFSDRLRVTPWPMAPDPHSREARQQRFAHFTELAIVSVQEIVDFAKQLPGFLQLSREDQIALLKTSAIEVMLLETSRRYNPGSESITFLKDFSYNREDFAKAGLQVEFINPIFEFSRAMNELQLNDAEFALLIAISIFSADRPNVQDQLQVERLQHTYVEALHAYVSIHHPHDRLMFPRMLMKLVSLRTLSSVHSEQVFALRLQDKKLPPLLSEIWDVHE

The target in experiment [3] is Nuclear receptor subfamily 4 group A member 2 (Homo sapiens) (UniProt P43354). Description: ATG_NURR1_TRANS: Attagene TRANS-FACTORIAL HepG2 Assay for human Nuclear Receptor Related Protein 1 (NURR1) (AID 2282985; active = hit-call score of the fitted dose curve at least 0.9, where 1 is the maximum). The settings on record: HepG2 Attagene TRANS reporter, mRNA readout. The gist of the method: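 Read-out: reporter mRNA induction by RT-PCR plus capillary electrophoresis with fluorescence detection, after 24 h dosing of transfected HepG2 cells. Exogenous NR-Gal4 chimera activity drives GAL4-UAS reporter; activity fitted upward versus DMSO.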
Sequence of Nuclear receptor subfamily 4 group A member 2 (Homo sapiens) (P43354 whole entry, looked up, the tested form may be a part): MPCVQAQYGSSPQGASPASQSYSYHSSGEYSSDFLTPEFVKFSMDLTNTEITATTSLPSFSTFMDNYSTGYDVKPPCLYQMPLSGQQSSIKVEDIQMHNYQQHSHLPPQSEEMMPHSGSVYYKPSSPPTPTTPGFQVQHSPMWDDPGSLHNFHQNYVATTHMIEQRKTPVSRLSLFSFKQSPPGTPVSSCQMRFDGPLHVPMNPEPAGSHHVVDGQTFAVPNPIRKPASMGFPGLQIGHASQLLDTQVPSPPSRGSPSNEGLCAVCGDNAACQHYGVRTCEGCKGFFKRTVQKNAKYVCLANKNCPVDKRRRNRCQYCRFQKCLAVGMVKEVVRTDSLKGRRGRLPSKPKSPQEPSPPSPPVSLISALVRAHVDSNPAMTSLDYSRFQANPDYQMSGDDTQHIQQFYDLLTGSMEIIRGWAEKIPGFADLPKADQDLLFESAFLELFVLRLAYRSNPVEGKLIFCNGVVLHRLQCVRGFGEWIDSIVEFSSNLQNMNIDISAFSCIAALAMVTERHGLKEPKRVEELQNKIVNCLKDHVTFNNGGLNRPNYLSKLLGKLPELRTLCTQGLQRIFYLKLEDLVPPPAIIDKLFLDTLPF

The target in experiment [4] is Transcriptional activator Myb (Homo sapiens) (UniProt P10242). Description: ATG_Myb_CIS: Attagene CIS-FACTORIAL HepG2 Assay for human Myeloblastosis (Myb) Proto-Oncogene Transcription Factor (AID 2282986). The note with it: HepG2 Attagene CIS-FACTORIAL Myb reporter transcription; actives raise or lower the signal. An outline of the steps: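 Transiently transfected HepG2 cells, treated 24 h. Reporter mRNA quantified by RT-PCR/capillary electrophoresis; bidirectional fit relative to DMSO.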
Sequence of Transcriptional activator Myb (Homo sapiens) (P10242 whole entry, looked up): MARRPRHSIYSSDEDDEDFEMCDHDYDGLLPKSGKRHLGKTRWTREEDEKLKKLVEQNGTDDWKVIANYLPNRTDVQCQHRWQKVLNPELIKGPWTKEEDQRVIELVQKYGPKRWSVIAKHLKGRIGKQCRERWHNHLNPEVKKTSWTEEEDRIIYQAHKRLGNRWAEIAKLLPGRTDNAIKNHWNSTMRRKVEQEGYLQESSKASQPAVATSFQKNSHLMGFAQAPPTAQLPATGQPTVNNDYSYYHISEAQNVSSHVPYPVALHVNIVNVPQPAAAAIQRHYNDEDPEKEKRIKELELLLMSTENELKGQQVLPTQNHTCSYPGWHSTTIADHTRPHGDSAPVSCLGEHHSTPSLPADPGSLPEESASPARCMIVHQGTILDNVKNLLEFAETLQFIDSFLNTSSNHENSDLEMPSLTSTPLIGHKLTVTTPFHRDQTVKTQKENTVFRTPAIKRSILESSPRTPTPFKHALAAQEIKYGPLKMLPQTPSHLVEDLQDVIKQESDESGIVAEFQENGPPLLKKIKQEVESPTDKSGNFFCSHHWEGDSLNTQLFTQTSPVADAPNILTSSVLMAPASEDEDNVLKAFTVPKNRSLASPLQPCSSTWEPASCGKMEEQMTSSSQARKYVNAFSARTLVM

Experiment [5] addresses Nuclear respiratory factor 1 (Homo sapiens) (UniProt Q16656). Briefly: ATG_NRF1_CIS: Attagene CIS-FACTORIAL HepG2 Assay for human Nuclear Respiratory Factor 1 (NRF1) Orphan Gene (AID 2282987). The settings on record: HepG2 NRF1 cis-element reporter, Attagene multiplex; actives raise or lower the signal. The gist of the method: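 Cells (HepG2, transient MRTU transfection) are exposed to compound for 24 h, then RNA isolated and reporter mRNA amplified and fluorescently labelled. Fragments are separated by capillary electrophoresis; signal change is fitted bidirectionally relative to DMSO.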

The nature of experiment [6]: ATG_NFI_CIS: Attagene CIS-FACTORIAL HepG2 Assay for human Nuclear Factor I (NFI) (AID 2282989). The note with it: HepG2 cis-regulatory reporter, NFI response element transcription; actives raise or lower the signal. An outline of the steps: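 Read-out: reporter mRNA via RT-PCR plus capillary electrophoresis with fluorescence detection. Transiently transfected HepG2 (endogenous TF activity on cis promoters), 24 h compound exposure; gain or loss of signal fitted against DMSO.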

Experiment [7] concerns the target Myc proto-oncogene protein (Homo sapiens) (UniProt P01106). Description: ATG_Myc_CIS: Attagene CIS-FACTORIAL HepG2 Assay for human Myelocytomatosis (Myc) Proto-Oncogene Transcription Factor (AID 2282990). The settings on record: HepG2, Attagene cis-reporter transcription factor activity; actives raise or lower the signal. An outline of the steps:
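Fluorescence intensity of reporter-specific cDNA fragments, separated by capillary electrophoresis, gives the signal. Transfected HepG2 cells carrying cis-promoter reporter constructs are incubated with compound for 24 h; DMSO serves as baseline.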

A short description of experiment [8]: ATG_NF_kB_CIS: Attagene CIS-FACTORIAL HepG2 Assay for human Nuclear Factor Kappa B (NF-kB) (AID 2282991). The note with it: HepG2 Attagene cis-factorial NF-kB reporter mRNA; actives raise or lower the signal. The gist of the method: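 Measures mRNA induction of an NF-kB-responsive cis-element reporter in HepG2 cells transfected with multiple reporter units, sampled 24 h post-dosing; quantified by fluorescence after RT-PCR and capillary electrophoresis, fitted for activation or inhibition against DMSO.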

Experiment [9] in a line: ATG_NRF2_ARE_CIS: Attagene CIS-FACTORIAL HepG2 Assay for human Nuclear Factor Erythroid 2 Related Factor 2 (NFR2) response to Antioxidant Response Elements (ARE) (AID 2282992). The note with it: HepG2 Attagene ARE/NRF2 reporter, transcription factor activity; actives raise or lower the signal. The gist of the method: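 Endogenous transcription factor activity read out as reporter transcript levels (RT-PCR plus capillary electrophoresis, fluorescence) in transiently transfected HepG2 cells. Measured at 24 h after dosing; gain or loss of signal fitted versus DMSO.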

The nature of experiment [10]: ATG_Oct_MLP_CIS: Attagene CIS-FACTORIAL HepG2 Assay for human Octamer-Binding Transcription Factor (Oct) (AID 2282993). The settings on record: HepG2 Attagene cis-factorial Oct reporter, mRNA; actives raise or lower the signal. The gist of the method:
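Read-out: reporter mRNA via RT-PCR plus capillary electrophoresis of 6-FAM-labelled fragments. Transiently transfected HepG2, 24 h exposure, endogenous TF activity on cis elements. Gain or loss of signal fitted relative to DMSO.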

The target in experiment [11] is Cellular tumor antigen p53 (Homo sapiens) (UniProt P04637). Description: ATG_p53_CIS: Attagene CIS-FACTORIAL HepG2 Assay for human p53 Transcription Factor (AID 2282994). The settings on record: HepG2 p53 cis-element reporter, Attagene mRNA; actives raise or lower the signal. An outline of the steps:
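Endogenous p53 activity read in transiently transfected HepG2 from a cis-element-driven reporter transcript after 24 h exposure. RNA reverse-transcribed, PCR-amplified, fluorescently labelled and sized by capillary electrophoresis; gain or loss fitted against DMSO baseline.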

Experiment [12] has as its target Oxysterols receptor LXR-beta (Homo sapiens) (UniProt P55055). Briefly: ATG_LXRb_TRANS: Attagene TRANS-FACTORIAL HepG2 Assay for human Liver X Receptor beta (LXRb) (AID 2282981; active = hit-call score of the fitted dose curve at least 0.9, where 1 is the maximum). The note with it: HepG2 Attagene TRANS GAL4-LXRb reporter, mRNA. An outline of the steps: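 Readout: fluorescent reporter mRNA fragments resolved by capillary electrophoresis after RT-PCR. System: transiently transfected human HepG2, exogenous LXRb-Gal4 chimera driving GAL4-UAS reporter, 24 h dosing. Activity fitted upward against DMSO baseline.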

The nature of experiment [13]: ATG_M_06_TRANS: Attagene TRANS-FACTORIAL HepG2 Assay for M06 Transcription Factor (Internal Marker) (AID 2282983; active = hit-call score of the fitted dose curve at least 0.9, where 1 is the maximum). The settings on record: HepG2 Attagene TRANS M06 internal marker reporter. The gist of the method:
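Read-out: fluorescent reporter cDNA fragments resolved by capillary electrophoresis after RT-PCR and HpaI cut. Source cells were HepG2 carrying transfected multi-reporter GAL4 constructs, dosed 24 h. Increase over DMSO control analysed.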

Experiment [14] is described as follows: BSK_3C_TissueFactor: BioMAP Diversity Plus: 3C Assay for Tissue Factor Biomarker Activity (AID 2282997). The settings on record: BioMAP 3C HUVEC, tissue factor biomarker readout; actives raise or lower the signal. The gist of the method: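 HUVEC, 3C system, 24 h post-dose; Tissue Factor by ELISA; bidirectional fit vs DMSO baseline.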
Experiment [15] is described as follows: BSK_3C_uPAR: BioMAP Diversity Plus: 3C Assay for Urokinase-type plasminogen activator receptor (uPAR) Biomarker Activity (AID 2282998). The note with it: BioMAP 3C HUVEC, uPAR biomarker ELISA; actives raise or lower the signal. The gist of the method: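 HUVEC primary cells; 24 h post-dose; uPAR by ELISA; gain or loss of signal fitted bidirectionally vs DMSO baseline.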
(In general: An ELISA detects its analyte on a solid surface through an enzyme-linked reagent.)

Experiment [16] is described as follows: BSK_3C_VCAM1: BioMAP Diversity Plus: 3C Assay for Vascular cell adhesion molecule 1 (VCAM1) Biomarker Activity (AID 2282999). The note with it: BioMAP 3C HUVEC, VCAM1 ELISA, cytokine-stimulated; actives raise or lower the signal. An outline of the steps: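 HUVEC primary cells, 24 h compound exposure; VCAM-1 by ELISA; gain/loss of signal fitted bidirectionally vs DMSO baseline.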

A short description of experiment [17]: BSK_4H_Eotaxin3: BioMAP Diversity Plus: 4H Assay for Eotaxin 3 Biomarker Activity (AID 2283000).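 Note: CCL26 protein level quantified by ELISA in parallel with SRB cytotoxicity check.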 The settings on record: primary human endothelial cells (HUVEC); actives raise or lower the signal. The gist of the method:
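Readout is Eotaxin-3 (CCL26) level by ELISA in primary human umbilical vein endothelial cells harvested 24 h after chemical exposure; activity fitted in both directions against DMSO control.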

Experiment [18] deals with Hepatocyte nuclear factor 4-alpha (Homo sapiens) (UniProt P41235). Description: ATG_HNF4a_TRANS: Attagene TRANS-FACTORIAL HepG2 Assay for human Hepatocyte Nuclear Factor 4 alpha (HNF4a) (AID 2282982; active = hit-call score of the fitted dose curve at least 0.9, where 1 is the maximum). The settings on record: HepG2 HNF4a transactivation reporter, mRNA readout. An outline of the steps: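 Transient MRTU transfection of HepG2, 24 h dosing. Readout: reporter mRNA via RT-PCR + capillary electrophoresis, fluorescence; activity fit upward relative to DMSO control.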
Sequence of Hepatocyte nuclear factor 4-alpha (Homo sapiens) (P41235 whole entry, looked up): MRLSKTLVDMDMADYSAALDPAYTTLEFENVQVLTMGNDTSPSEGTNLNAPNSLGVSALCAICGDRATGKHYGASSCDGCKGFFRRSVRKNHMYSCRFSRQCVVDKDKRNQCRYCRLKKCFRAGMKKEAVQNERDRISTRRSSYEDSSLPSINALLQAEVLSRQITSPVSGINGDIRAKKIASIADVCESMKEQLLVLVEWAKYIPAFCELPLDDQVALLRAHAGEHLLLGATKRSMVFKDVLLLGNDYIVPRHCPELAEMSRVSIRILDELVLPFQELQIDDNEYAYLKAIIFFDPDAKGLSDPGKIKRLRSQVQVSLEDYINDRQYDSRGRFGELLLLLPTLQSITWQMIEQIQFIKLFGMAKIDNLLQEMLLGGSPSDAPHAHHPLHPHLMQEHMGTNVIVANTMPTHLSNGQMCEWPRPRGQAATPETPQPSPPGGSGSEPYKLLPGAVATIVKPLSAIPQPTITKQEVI

A short description of experiment [19]: ATG_M_32_TRANS: Attagene TRANS-FACTORIAL HepG2 Assay for M32 Transcription Factor (Internal Marker) (AID 2282984; active = hit-call score of the fitted dose curve at least 0.9, where 1 is the maximum;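 note: transcript level of a background control reporter unit measured by RT-PCR and capillary electrophoresis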). The settings on record: HepG2 Attagene TRANS M32 internal marker reporter. The gist of the method: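 Read-out: fluorescent reporter cDNA fragments resolved by capillary electrophoresis after RT-PCR of total RNA. Transfected HepG2 cells were exposed to chemical for 24 h. Activity scored in the positive direction relative to DMSO.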

The structures appear in SMILES notation. Records with an inconclusive call do not appear. Activity calls are given as the source filed them. Rule for the calls, unless noted: active = hit-call score of the fitted dose curve at least 0.9, where 1 is the maximum; inactive = score below 0.9.

Sequence of Oxysterols receptor LXR-beta (Homo sapiens) (P55055 whole entry, looked up, the tested form may be a part): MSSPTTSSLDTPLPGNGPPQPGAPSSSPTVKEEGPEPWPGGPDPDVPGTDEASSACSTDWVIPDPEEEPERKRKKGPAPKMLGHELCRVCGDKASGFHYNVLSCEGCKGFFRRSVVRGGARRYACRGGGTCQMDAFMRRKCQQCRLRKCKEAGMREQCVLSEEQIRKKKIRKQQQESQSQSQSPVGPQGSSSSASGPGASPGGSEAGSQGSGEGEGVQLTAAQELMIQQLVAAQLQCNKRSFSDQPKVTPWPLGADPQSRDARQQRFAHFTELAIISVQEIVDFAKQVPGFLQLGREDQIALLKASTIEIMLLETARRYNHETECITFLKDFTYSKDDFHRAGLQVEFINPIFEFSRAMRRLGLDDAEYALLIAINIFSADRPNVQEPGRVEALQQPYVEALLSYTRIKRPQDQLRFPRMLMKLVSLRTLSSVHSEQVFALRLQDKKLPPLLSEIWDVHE
Sequence of Glucocorticoid receptor (Homo sapiens) (P04150 whole entry, looked up, the tested form may be a part): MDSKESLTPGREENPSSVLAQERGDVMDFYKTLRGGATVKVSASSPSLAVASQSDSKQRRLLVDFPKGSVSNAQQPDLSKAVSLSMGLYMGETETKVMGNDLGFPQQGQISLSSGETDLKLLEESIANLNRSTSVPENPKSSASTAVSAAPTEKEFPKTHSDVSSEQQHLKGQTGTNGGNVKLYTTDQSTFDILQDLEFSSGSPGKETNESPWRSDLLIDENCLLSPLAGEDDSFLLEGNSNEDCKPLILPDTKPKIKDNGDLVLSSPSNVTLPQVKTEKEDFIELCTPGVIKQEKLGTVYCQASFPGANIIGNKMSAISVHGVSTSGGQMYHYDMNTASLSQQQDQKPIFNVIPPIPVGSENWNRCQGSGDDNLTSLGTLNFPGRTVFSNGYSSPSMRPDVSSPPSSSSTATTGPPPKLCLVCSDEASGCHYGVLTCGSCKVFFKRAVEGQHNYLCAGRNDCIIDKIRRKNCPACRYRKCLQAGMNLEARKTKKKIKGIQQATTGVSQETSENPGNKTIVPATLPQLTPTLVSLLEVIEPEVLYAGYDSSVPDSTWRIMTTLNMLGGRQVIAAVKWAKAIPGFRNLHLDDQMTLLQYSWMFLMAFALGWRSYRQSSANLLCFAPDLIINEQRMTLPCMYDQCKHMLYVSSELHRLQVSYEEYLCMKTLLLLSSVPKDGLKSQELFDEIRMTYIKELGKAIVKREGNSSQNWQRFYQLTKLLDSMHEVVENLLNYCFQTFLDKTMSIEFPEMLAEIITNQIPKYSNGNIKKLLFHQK
Sequence of Myc proto-oncogene protein (Homo sapiens) (P01106 whole entry, looked up, the tested form may be a part): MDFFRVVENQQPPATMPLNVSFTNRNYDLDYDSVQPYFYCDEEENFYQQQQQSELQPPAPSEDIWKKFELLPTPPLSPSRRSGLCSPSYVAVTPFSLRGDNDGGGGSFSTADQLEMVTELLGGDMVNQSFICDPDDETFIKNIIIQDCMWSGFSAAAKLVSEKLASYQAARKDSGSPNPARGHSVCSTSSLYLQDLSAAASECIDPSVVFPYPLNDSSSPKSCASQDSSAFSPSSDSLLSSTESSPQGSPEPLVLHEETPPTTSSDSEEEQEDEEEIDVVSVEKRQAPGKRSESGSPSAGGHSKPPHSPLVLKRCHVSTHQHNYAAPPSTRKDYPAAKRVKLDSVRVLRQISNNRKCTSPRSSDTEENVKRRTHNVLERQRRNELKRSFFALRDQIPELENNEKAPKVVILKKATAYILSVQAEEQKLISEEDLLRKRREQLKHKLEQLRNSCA
Sequence of Nuclear respiratory factor 1 (Homo sapiens) (Q16656 whole entry, looked up, the tested form may be a part): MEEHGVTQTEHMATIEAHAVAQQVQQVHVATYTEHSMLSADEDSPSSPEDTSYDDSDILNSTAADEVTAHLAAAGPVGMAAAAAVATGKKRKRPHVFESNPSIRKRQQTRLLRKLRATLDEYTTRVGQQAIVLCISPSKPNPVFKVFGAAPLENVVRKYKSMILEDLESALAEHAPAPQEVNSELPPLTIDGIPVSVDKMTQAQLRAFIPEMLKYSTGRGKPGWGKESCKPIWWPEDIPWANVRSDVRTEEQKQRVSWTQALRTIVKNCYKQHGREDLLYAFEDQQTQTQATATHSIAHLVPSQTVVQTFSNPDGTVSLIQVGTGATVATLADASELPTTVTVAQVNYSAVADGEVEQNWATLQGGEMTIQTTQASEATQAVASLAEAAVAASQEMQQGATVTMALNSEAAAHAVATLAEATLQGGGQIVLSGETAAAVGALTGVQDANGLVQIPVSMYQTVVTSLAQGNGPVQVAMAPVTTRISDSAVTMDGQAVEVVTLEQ
Sequence of Cellular tumor antigen p53 (Homo sapiens) (P04637 whole entry, looked up): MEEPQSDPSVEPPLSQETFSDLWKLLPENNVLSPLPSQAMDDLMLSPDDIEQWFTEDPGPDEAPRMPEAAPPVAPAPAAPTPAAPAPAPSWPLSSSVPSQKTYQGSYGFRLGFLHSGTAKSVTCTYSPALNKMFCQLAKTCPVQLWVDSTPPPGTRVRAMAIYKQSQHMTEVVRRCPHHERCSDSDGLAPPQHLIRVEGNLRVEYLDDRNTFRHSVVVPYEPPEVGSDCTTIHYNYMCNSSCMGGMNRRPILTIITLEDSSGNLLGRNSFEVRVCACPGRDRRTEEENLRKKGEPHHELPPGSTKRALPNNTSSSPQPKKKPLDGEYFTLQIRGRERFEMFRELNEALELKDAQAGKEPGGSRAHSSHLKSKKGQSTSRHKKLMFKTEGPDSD

As to `Clc1ccc(Cl)c(Cl)c1Cl`, the compound was called inactive in [1], in experiment [2], in [3], in experiment [4], in experiment [5] and in experiment [6]. The call in experiment [7], in experiment [8], in experiment [9], in [10] and in experiment [11] was inactive.
Take `COc1cc(C=O)ccc1OC(=O)C(C)C`: the call in experiment [1], in [12], in [13], in experiment [3], in experiment [4] and in [5] was inactive. Also, the outcome in experiment [6], in experiment [7], in experiment [8], in experiment [9], in [10] and in experiment [11] was inactive. The result in [14], in experiment [15], in experiment [16] and in experiment [17] was inactive.
Regarding `Nc1ccc(F)c([N+](=O)[O-])c1`, the result in [1], in experiment [12], in [18], in experiment [4], in experiment [5] and in [6] was inactive. Besides, the compound was classed as inactive in experiment [7], in [8], in [9], in [10] and in experiment [11].
In the case of `COc1cccc(OC)c1`, the result in experiment [1], in [12], in experiment [5], in [6], in experiment [7] and in experiment [8] was inactive. In addition, the call in experiment [9], in experiment [10] and in experiment [11] was inactive.
For `COCCOCCOCCOCCOCCO`, the compound was called inactive in experiment [1], in [12], in [18], in experiment [13], in [19] and in experiment [3]. Further, the call in [4], in [5], in experiment [7], in experiment [8], in experiment [9] and in experiment [10] was inactive. Further, the compound was called inactive in experiment [11].
`Cc1cccc(Nc2ccccc2C(=O)O)c1C`: the compound was classed as inactive in experiment [1], in experiment [12], in [18], in [13], in experiment [19] and in [3]. Further, the result in experiment [4], in experiment [5], in [6], in experiment [7] and in [10] was inactive. For the same compound, the AC50 in experiment [9] is 100 µM (active).
On to `O=C=NC1CCC(CC2CCC(N=C=O)CC2)CC1` (stereo unspecified), for which the outcome in experiment [1], in [2], in experiment [13], in [4], in [6] and in experiment [9] was inactive. The compound was classed as inactive in [11], in experiment [15], in experiment [16] and in experiment [17]. In addition, the half-maximal activity concentration (AC50) was 100 µM (active) in experiment [7], 61.8 µM (active) in experiment [10] and 3.97 µM (active) in experiment [14].
In the case of `O=c1cc(-c2ccccc2)oc2cc(O)cc(O)c12`, the result in [1], in [2], in experiment [13], in experiment [19], in experiment [3] and in [4] was inactive. The outcome in experiment [5], in experiment [6], in experiment [7] and in experiment [10] was inactive. Besides, the AC50 in [8] is 12.4 µM (active); in experiment [9], 2.2 µM (active); in experiment [11], 3.66 µM (active).
`O=C(O)CCCCC1CCSS1` (stereo unspecified): the outcome in [1], in experiment [12], in [18], in [13], in [3] and in [4] was inactive. The call in experiment [5], in experiment [6], in experiment [7], in experiment [8], in experiment [10] and in experiment [11] was inactive. Moreover, the AC50 in experiment [9] was 40 µM (active).

As usually defined, the AC50 is the concentration at which the activity in the assay is half-maximal.
